Screening data from PubChem BioAssay.
This is a sample that favours compounds with a hit; in the whole collection about 3.5% have one here.
TEAD-YAP inh: TEAD-YAP interaction inhibition, primary screen, TEAD-YAP interaction inhibitor project, luminescence, HEK-TIYL cells | hit rate 1.4% among 640,000 | TEAD-Gal4/YAP UAS-luciferase luminescence | inhibition, % at 9.12 µM | AID 1259422, 2018; in the data active = inhibition above about 32%;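 also: 0% = median of test compound wells and 100% = reference inhibitor wells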
FBW7 act: FBW7 E3 ligase activators, primary screen, biochemical, AlphaScreen, human | AlphaScreen FBW7–phospho-cyclin E peptide binding, activator screen | normalized activity (activation), % at 26.1 µM | AID 1259310, 2017 | F-box/WD repeat-containing protein 7 (Homo sapiens), Q969H0 | hit rate 0.13% among 650,000; in the data active = normalized activity above about 1.9%;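 also: purified mutant Fbw7 with reduced substrate affinity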
GPR151 activ: activators of human GPR151, primary screen, cell-based, PathHunter beta-arrestin, luminescence. G-protein coupled receptor 151 (Homo sapiens), Q8TDV0. PathHunter beta-arrestin GPR151 cells. hit rate 1% among 650,000. activation, % at 11.2 µM; in the data active = activation above about 4.9%;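 also: 0% = median of compound wells and 100% = cells with positive control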
Target sequence (Q8TDV0 whole entry, looked up): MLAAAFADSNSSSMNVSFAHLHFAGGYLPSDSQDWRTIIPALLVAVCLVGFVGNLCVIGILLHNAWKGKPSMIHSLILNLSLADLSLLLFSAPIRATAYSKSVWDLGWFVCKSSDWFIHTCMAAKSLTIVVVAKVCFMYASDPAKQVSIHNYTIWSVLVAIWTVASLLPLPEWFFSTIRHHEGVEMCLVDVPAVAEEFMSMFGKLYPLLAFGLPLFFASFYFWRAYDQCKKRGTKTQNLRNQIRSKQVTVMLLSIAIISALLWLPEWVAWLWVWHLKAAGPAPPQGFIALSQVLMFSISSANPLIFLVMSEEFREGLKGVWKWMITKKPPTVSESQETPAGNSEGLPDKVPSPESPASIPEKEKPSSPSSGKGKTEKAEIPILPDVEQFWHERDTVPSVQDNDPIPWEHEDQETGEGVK
MITF inh: MITF inhibitors, primary screen, biochemical, AlphaScreen, human; Microphthalmia-associated transcription factor (Homo sapiens), O75030; AlphaScreen MITF homodimerization, bead proximity signal; inhibition, % at 2.6 µM; hit rate 0.91% among 650,000; in the data active = inhibition above about 50%;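 also: 0% = vehicle wells with protein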
MITF inh conf: MITF inhibitors, retest of hits, confirmation, biochemical, AlphaScreen, triplicate; shares compounds with MITF inh; AlphaScreen MITF homodimerization, biotin/His-MITF beads; inhibition, % at 2.6 µM; hit rate 16% among 4,700; AID 1259372, 2018;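 active = inhibition above a cutoff derived from the DMSO control wells, cut at about 28% in these data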;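 also: 0% = MITF dimer wells with DMSO only; inhibitors lower the bead chemiluminescence by keeping MITF from dimerizing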
AS interf ctr: AlphaScreen optical interference compounds, counter-screen for MITF inhibitor project, biochemical, triplicate; shares compounds with MITF inh; LysRS AlphaScreen counterscreen, signal interference; inhibition, % at 2.6 µM; hit rate 7.6% among 4,700; AID 1259376, 2018;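 active = inhibition above a cutoff derived from the DMSO control wells, cut at about 30% in these data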
* hit, by the source's call; . = not tested or not shown.

SMILES	TEAD-YAP inh	FBW7 act	GPR151 activ	MITF inh	MITF inh conf	AS interf ctr
Cc1occc1C(=O)NCc1ccco1	-3	0	-1	41	.	.
O=C(Nc1nc2c(s1)COc1ccccc1-2)C1CCCN1S(=O)(=O)c1ccc(Cl)cc1 (configuration not stated)	8	0	1	52*	0	-4
Fc1ccccc1OCCCn1cnc2ccccc21	-18	0	0	5	.	.
COc1ccc(OC)c(CN2CCN(C(=O)c3cccnc3)CC2)c1	-5	1	-2	59*	6	18
CCCS(=O)(=O)N1CCN(C2CCCCC2)CC1	3	0	-2	53*	6	17
CC(=O)c1cccc(OCCN2CCN(C)CC2)c1	-8	0	0	57*	9	16
O=C(NCc1ccccn1)C(=O)Nc1nc2ccccc2s1	-40	0	0	0	.	.
CCOC(=O)N1CCN(S(=O)(=O)N2CCCC(C(=O)NC3CC3)C2)CC1 (configuration not stated)	-6	0	3	-2	.	.
Cc1nnn(C23CC4CC(CC(CC(=O)Nc5ccc(F)cc5)(C4)C2)C3)n1	-8	1	0	75*	10	9
CC(C)=CC(=O)Nc1nnc(Cc2ccccc2)s1	-3	0	-1	84*	11	14
CCn1c2ccccc2c2cc(CN3CCN(C(=O)c4ccccc4)CC3)ccc21	-1	0	0	23	.	.
Fc1ccc(C2CCN(Cc3cccnc3)CC2)cc1	-2	0	0	53*	4	9
Fc1cc(-c2ccnc(Nc3ccc(-n4ccnn4)cc3)n2)cc(N2CCOCC2)c1	20	0	1	-3	.	.
CSc1ccc(CN2CCN(C3CCCC3)CC2)cc1	-4	0	0	54*	-1	8
CCC(C)(C)C1CCC2(CC1)NC(=O)N(CC(=O)Nc1ccc(C(N)=O)cc1)C2=O (configuration not stated)	-5	0	3	27	.	.
COc1ccc(S(=O)(=O)NCc2nc(-c3cccc(C)c3)no2)cc1	6	0	1	-9	.	.
O=c1/c(=C/c2ccc(N3CCOCC3)cc2)sc2nc3ccccc3n12	20	0	0	4	.	.
CCOc1cc(C(=O)N2CCCC2)cc(Cl)c1OC	0	0	-1	-9	.	.
CCOc1ccc(OCCCNCCOC)cc1	0	0	0	57*	5	11
c1cncc(CNc2nc(Nc3ccc(N4CCOCC4)cc3)c3[nH]cnc3n2)c1	18	0	-1	12	.	.
Cc1ncc2c(c1CNC(=O)Cc1cccs1)CCN(C(=O)C1(C)CCCCC1)C2	7	0	-1	74*	15	10
O=C(c1cccc(F)c1)N1CCN(Cc2ccccc2Br)CC1	2	0	1	57*	22	16
CCC(C)c1ccccc1OCCN1CCNCC1 (configuration not stated)	-6	0	-1	40	.	.
c1cn2cc(Cc3nnc4n3CCC4)nc2s1	14	-1	0	80*	13	27
COc1cc(-c2cn[nH]c2)cc2c(=O)[nH]c(C(N)c3ccc(Cl)cc3)nc12 (configuration not stated)	29	0	0	7	.	.
SMILES	TEAD-YAP inh	FBW7 act	GPR151 activ	MITF inh	MITF inh conf	AS interf ctr
COc1ccc(CN2CCN(C3CC4CCC3C4)CC2)cc1OC (configuration not stated)	14	0	0	63*	-16	0
O=S(=O)(C1CC1)N1CCN(c2ccc(-c3ccccn3)nn2)CC1	59*	-2	-9	122*	108*	100*
Fc1ccccc1CN1CCN(C2CCCCC2)CC1	1	0	1	61*	8	-1
O=C(O)CC1S/C(=N/N=C2\CSC(=O)N2)NC1=O (configuration not stated)	9	0	0	92*	84*	100*
CC1CCN(CC(=O)N(C)C2(c3ccccc3Cl)CCCCC2=O)CC1 (configuration not stated)	-10	0	2	90*	-18	6
COc1ccccc1CNC(=O)c1oc2ccc3c(c2c1C)C(=O)CC(C)(C)O3	-28	0	0	-10	.	.
O/C(=C\c1nc2ccccc2nc1/C=C(\O)c1ccccc1)c1ccccc1	-30	0	-1	8	.	.
CN(C)CC(C)(C)CNCC(=O)Nc1ccc2c(c1)OC(F)(F)O2	3	0	2	56*	-11	-2
Cc1nc2cnc(-c3ccc(O)cc3)cn2c1NC(=O)c1cccs1	-1	0	0	3	.	.
CCC(C)NCCOc1ccccc1[N+](=O)[O-] (configuration not stated)	12	0	1	33	.	.
CN(CCc1ccccn1)C(=O)c1ccccc1	4	0	0	60*	-9	-2
Cc1ccc(OCCNCCC(=O)O)cc1	-8	0	-2	57*	-5	0
O=C(O)C1CC2CCC(C1)C21SCCS1 (configuration not stated)	-7	0	1	-7	.	.
O=C1C(=O)N(CCCn2ccnc2)C(c2ccncc2)/C1=C(/O)c1ccc(F)cc1 (configuration not stated)	-2	0	0	19	.	.
COc1ccc(CN(Cc2ccco2)C(=O)c2cc3ccccc3oc2=O)c(OC)c1	-8	0	0	14	.	.
C/C(=N\NC(=O)C(F)(F)F)c1ccc(Cl)cc1Cl	-1	0	0	-1	.	.
COc1ccc(CN2CCC(N3CC(C)OC(C)C3)CC2)c(OC)c1OC (configuration not stated)	9	0	1	65*	-2	2
COc1ccc(CN2CCN(Cc3ccccc3[N+](=O)[O-])CC2)cc1OC	-5	0	0	67*	-3	-6
COc1cc(CN2CCN(Cc3ccccc3)CC2)cc2c1OCO2	-1	0	0	78*	7	-2
CCc1nc2ccccc2c(NC(=O)CN2CCN(CCO)CC2)c1C	-1	0	0	69*	7	10
COc1ccc(CN2CCC(N3CC(C)OC(C)C3)CC2)cc1 (configuration not stated)	1	0	-1	87*	-4	0
CCc1ccc(CN2CCN(C(=O)c3ccco3)CC2)cc1	-18	0	1	51*	5	10
O=C(Nc1ccccc1)c1nc[nH]c1C(=O)Nc1ccccc1	7	0	0	12	.	.
Cc1cc2nc(NC3=NC(CC(=O)O)C(=O)N3)nc(C)c2cc1C (configuration not stated)	-8	0	2	3	.	.
CCC(C)NCCCCOc1ccc(C)cc1[N+](=O)[O-] (configuration not stated)	-6	0	2	70*	3	14
c1cncc(CNc2ccnc(Nc3ccc(N4CCOCC4)cc3)n2)c1	-9	0	-1	10	.	.
